HEK cytotox = kills HEK 293 cells; AID 1345083; HEK 293 viability, ATP luminescence (CellTiter-Glo), 48-72 h; Potency, µM (highest dose often 115 µM), without a hit: at the highest dose activity change, negative = cytotoxicity, hits mostly inhibitors; 94,000 tested, 6.6% active; also: nearly all actives have a fitted effect of over 60% in size
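ATP-coupled CellTiter-Glo luminescence served as viability read-out, recorded 10 min after reagent addition at room temperature. HEK 293 cells, 250 cells/well, had been incubated with pintool-transferred compound for 48 or 72 hr at 37 degree Celsius.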
GPT2 inh = GPT2 alanine aminotransferase inhibition; Potency, µM (titrated, usually from 57.7 µM), inactives show top-dose activity change, negative = inhibition, usual class: inhibitors; 100,000 tested, 0.25% active; Recombinant GPT2, coupled pyruvate oxidase/HRP Amplex Red fluorescence; also: nearly all actives have a fitted effect of over 60% in size
Target sequence (Q8TD30 whole entry, looked up): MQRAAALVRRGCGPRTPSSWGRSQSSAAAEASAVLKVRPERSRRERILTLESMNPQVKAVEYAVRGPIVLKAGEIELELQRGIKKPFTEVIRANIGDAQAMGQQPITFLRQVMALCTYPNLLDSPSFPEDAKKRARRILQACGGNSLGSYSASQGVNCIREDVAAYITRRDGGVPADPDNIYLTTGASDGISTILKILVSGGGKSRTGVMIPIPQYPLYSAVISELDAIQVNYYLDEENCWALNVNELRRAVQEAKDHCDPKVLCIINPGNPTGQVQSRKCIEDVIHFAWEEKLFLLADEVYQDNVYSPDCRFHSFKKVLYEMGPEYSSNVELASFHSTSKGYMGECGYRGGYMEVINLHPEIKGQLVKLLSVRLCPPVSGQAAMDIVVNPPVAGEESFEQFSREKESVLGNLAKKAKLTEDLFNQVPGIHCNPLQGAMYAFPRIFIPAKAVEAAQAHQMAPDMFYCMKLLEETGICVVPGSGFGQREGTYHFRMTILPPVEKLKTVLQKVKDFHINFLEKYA
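Fluorescence of coupled pyruvate oxidase/HRP/Amplex Red system (50uM Amplex, 30 min, dark) reports pyruvate formed by GPT2. Enzyme reaction: 10ng/uL GPT2, 2mM L-alanine, 250uM a-KG, 30 min room temperature, pH 7.5; 50uM AOA control.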
NIH3T3 tox = kills NIH 3T3 cells; Potency, µM (series often up to 96.7 µM), for the others: at the top dose activity change, negative = cytotoxicity, most hits filed as inhibitors; NIH 3T3 viability, CellTiter-Glo ATP luminescence, 48-72 h; 94,000 tested, 4.3% active; also: nearly all actives have a fitted effect of over 55% in size
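Cytotoxicity is measured as loss of cellular ATP: NIH 3T3 cells (400/well) are exposed to compound for 48 or 72 hr at 37 °C, then CellTiter-Glo luminescence is imaged after 10 min at room temperature.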
NPR1 antag = blocks ANP-stimulated signaling of human Npr1 receptor | P16066 | HEK293 hNpr1 GloSensor cGMP, ANP-stimulated luminescence | Potency, µM (doses to about 46.3 µM), for the others: at the top dose activity change, negative = inhibition, usual class: inhibitors | 76,000 tested, 1.6% active | AID 1347048; calls by dose curve; also: nearly all actives have a fitted effect of over 60% in size
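HEK293 cells stably expressing human Npr1 and cGMP GloSensor pGS-40F, loaded 2 h with 2% GloSensor reagent, given compound 30 min at room temperature. Luminescence read before and 20 min after 0.1 nM hNppA.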
Luciferase inh = blocks purified firefly luciferase enzyme activity; P08659; purified P. pyralis luciferase, luminescence, biochemical; Potency, µM (titrated, usually from 115 µM), actives largely listed as inhibitors; 76,000 tested, 2.5% active; also: nearly all actives have a fitted effect of over 65% in size
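Purified 10nM P. pyralis luciferase with 10uM D-luciferin and 10uM ATP in 50mM Tris acetate pH 7.5, 10mM Mg acetate, 0.01% Tween-20, 0.05% BSA. qHTS titration; luminescence read by CCD imager.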
* hit, by the source's call; i = inactive; ? = inconclusive; . = not tested or not shown; ! = a repeat was not active; [ ] = another dose, or the depositor's remark. In the library only some 10% were active in any assay of this set; here they are far more common. Unless noted, calls follow the shape of the dose curve; as a rule, active = well fitted curve in the direction sought with a large enough effect; inconclusive = small, poorly fitted or top-dose-only effect, or another doubt; inactive = no such curve, though single readings can be large; an effect the other way counts as inactive or inconclusive. % is scaled to controls: 0 for no effect and ±100 for the full control effect; potency is read from the fitted curve at half-maximal effect.

SMILES	HEK cytotox	GPT2 inh	NIH3T3 tox	NPR1 antag	Luciferase inh
COC(=O)[C@@H]1Cc2c([nH]c3ccccc23)[C@H]2C[C@@H](NCc3cccnc3)C[C@@H](c3ccc(C(F)(F)F)cc3)N21	?	-2%	28µM*	2%	i
CN(C)CC1(O)CCCN(c2ncccc2C(N)=O)CC1 (stereo not drawn)	-4%	-24%	-2%	6%	i
Cc1cc(C)cc(-c2ccc(CN3CCCC(c4nc5ccc(F)cc5c(=O)[nH]4)C3)cc2)c1 (stereo not drawn)	40µM*!	2%	18µM*	-15%	i
O=C(NC1CCCCCC1)C1CCCN(c2ccnc3ccnn23)C1 (stereo not drawn)	79µM*	i	?	.	.
Fc1ccc(CN2Cc3[nH]cnc3C[C@H]2c2nc(-c3ccc(Cl)cc3)no2)cc1	63µM*	-13%[88.5 µM]	50µM*	-20%[70.6 µM]	i
CC(NC(=O)c1cc(-c2ccccc2C(F)(F)F)nc2c1cnn2C)C(C)(C)C (stereo not drawn)	45µM*	.	?	.	.
C=CCn1cc2c3c(cccc31)[C@H](CC(C)C)N[C@H](C(=O)NCCOC)C2	56µM*	2%[88.5 µM]	89µM*	-2%[70.6 µM]	?
Cc1ccc(C)c(NC(=O)Cn2c(-c3ccc(F)cc3)nc(C)c(CCO)c2=O)c1	-9%	i	-10%	-2%	i
O=C(C[C@H]1NC(=O)c2ccccc2NC1=O)Nc1ccncc1	-4%	i	i	4%	i
COc1ccc(OC)c(C(O)Cn2ccn3nc(-c4cccs4)cc3c2=O)c1 (stereo not drawn)	35µM*	-6%	?	-14%	i
COc1cccc(CCC(=O)N2CCC(Cc3nc(-c4cnccn4)no3)CC2)c1	-5%	3%	-22%	2%	i
COCC(=O)NC[C@@H]1C=C(C)[C@H](CC(=O)NC2CCCC2)C[C@H]1C(C)C	i	-3%[88.5 µM]	-12%[174 µM]	4%[70.6 µM]	i
CC(C)CCC(=O)N1CCC(N2C(=O)CCC2C(=O)NC(C)C)CC1 (stereo not drawn)	-29%	4%	-3%	-9%	i
Cc1cc2cc(-c3c(C)noc3C)nc(Nc3ccn(C)n3)c2o1	?	-2%[88.5 µM]	?	-1%[70.6 µM]	i
COc1ccc(C(=O)N2CCN(c3nccc(Nc4ccccc4Cl)n3)CC2)cc1	?	-4%	?	.	.
O=C(C(=O)N1CCC(c2cc(Cc3ccccc3)[nH]n2)CC1)c1cccnc1	?	i[11.5 µM]	?	-14%	i
O=c1c2nc(Nc3ccc(C(F)(F)F)cc3)ccc2ncn1C1CC1	?	?	?	-24%[70.6 µM]	63µM*
Cn1ccc2c(C(=O)NCCC(N)=O)nc(-c3ccccc3C(F)(F)F)cc21	?	-4%[88.5 µM]	?	4%[70.6 µM]	i
CNC(=O)c1cc(C)nc2onc(C3CCN(C(=O)c4ccccc4C)CC3)c12	-27%	.	-26%	.	.
OCC1CN(c2ncccn2)CC12CCN(Cc1cccc3[nH]ccc13)CC2 (stereo not drawn)	79µM*	i	?	-11%	i
O=C(C[C@@H]1CCNC[C@@H]1Cc1cc(COc2ccccc2)on1)NCc1ccc(F)cc1	?	i	?	-14%	i
Cn1ncc2c(C(=O)NCc3ccc(Cl)cc3)cc(-c3cccc(F)c3)nc21	40µM*	.	32µM*	.	.
COc1ccc(OC)c(S(=O)(=O)N[C@H]2CO[C@H]3[C@@H]2OC[C@H]3OC(=O)Nc2ccc(C(C)=O)cc2)c1	3%	-3%	i	0%	i
COCCN1C(=O)c2ccccc2C(C(=O)Nc2nc3c(s2)CCC3)C12CCCC2 (stereo not drawn)	-5%	-7%	-13%	-10%	i
O=C(NCc1cccc(C(F)(F)F)c1)c1ccc2nnc(C3CCCC3)n2c1	45µM*	-4%	?	.	.
SMILES	HEK cytotox	GPT2 inh	NIH3T3 tox	NPR1 antag	Luciferase inh
COc1ccccc1Nc1ccnc(N2CCN(C(=O)c3ccccc3C)CC2)n1	45µM*	i	?	.	.
O=S(=O)(c1ccccc1F)N1CCC(CCc2nc(C3CCOCC3)no2)CC1	45µM*	-1%	?	.	.
Cc1cc(CN2CCn3c(nn(-c4ccc(C(F)(F)F)cc4)c3=O)C2)no1	89µM*	2%	?	.	.
O=C(NCCN1CCCC1)c1ccc(-c2ccc(N3CCSCC3)nc2)cc1	?	1%	?	-17%	14µM*
O=S(=O)(Cc1ccccc1F)N1CCC(C2CCNC2)CC1 (stereo not drawn)	1%	i	i	9%	i
O=C(c1ccc(F)cc1)N1CCC2(C1)C(=O)N(CCc1ccccc1)c1ccccc12 (stereo not drawn)	40µM*!	-15%	?	0%	i
Cc1cc(F)ccc1-c1[nH]nc2ncc(-c3ccsc3)nc12	?	2%[88.5 µM]	20µM*	-1%[70.6 µM]	i
Fc1ccc(-c2nnc3ccc(N4CCN(c5ccccn5)CC4)nn23)nc1	-6%[172 µM]	0%[88.5 µM]	?	-2%[70.6 µM]	i
CC1=C[C@@H](CNS(=O)(=O)c2ccccc2)[C@H](C(C)C)C[C@H]1Cc1nnc(-c2ccncc2)o1	25µM*	0%	20µM*	?	i
Cn1ncc2c(C(=O)NCC(=O)OC(C)(C)C)cc(-c3ccccc3C(F)(F)F)nc21	45µM*	.	?	.	.
CN(Cc1ccccc1)C(=O)Cc1ccc(N(Cc2cccc(F)c2)C(=O)c2ccco2)cc1	?	1%	35µM*	-20%	i
COC(=O)CNC(=O)c1nc(-c2ccccc2)c2ccccn12	?	i	?	-8%[70.6 µM]	i
COc1ccc(CC(=O)N[C@H]2C[C@@H](c3nc(-c4ccc5ccccc5c4)no3)N(C)C2)cc1	-13%	i	-5%	-16%	40µM*
CC1=C[C@@H](CN2CCN(c3ncccn3)CC2)[C@H](C(C)C)C[C@H]1Cc1nnc(-c2cncn2C)o1	35µM*	1%	?	-18%	i
Cc1ccc(C(=O)N2CCc3sc(C(=O)NCc4cc(F)cc(F)c4)cc3C2)cc1	-29%	i	-24%	-11%	i
O=C(c1nc2cccnc2n(CCc2ccccc2)c1=O)N1CCCC1	-2%	-10%	-19%	.	.
COc1ccccc1Nc1ccnc(N2CCC(NC(=O)c3ccc(Cl)nc3)CC2)n1	?	-12%	-21%	.	.
Cc1cc(=O)n(CC(=O)NCc2ccccc2Br)c(N2CCc3ccccc3C2)n1	40µM*	i	?	-6%	i
CCn1ccc(C(=O)N2C[C@@H]3CCCN4CCC[C@@H]([C@H]34)[C@H]2CCCC(=O)NCC2CC2)n1	-3%	i	i	-9%	i
CC(Cc1cccnc1)Nc1cc(-c2ccccc2F)nc2ccnn12 (stereo not drawn)	79µM*	i	?	4%	i
Cc1noc(-c2ccn3c(CNC(=O)c4nccc5ccccc45)nnc3c2)n1	-9%	?	-15%	-11%	i
COc1ccc(NC(=O)N2Cc3[nH]cnc3C[C@H]2c2nc(-c3ccc(F)c(Cl)c3)no2)cc1	?	0%	32µM*	?	?
C#CCOc1ccccc1CN1CCN(c2ncc(F)cn2)CC1	?	1%[11.5 µM]	-23%	-4%	i

High-throughput results: PubChem BioAssay, National Center for Advancing Translational Sciences (NCATS)
